PABP1 MLLE inh: blocks PAM2 peptide binding to the PABP1 MLLE domain; P11940; GST-MLLE / FITC-PAM2 fluorescence polarization; inhibition, % at 20 µM; 0.36% of 360,000 active; in the data active = inhibition above about 35%, passing the limit was not always enough
eIF4H inh: inhibitors of RNA binding by human eIF4H; Q15056; eIF4H fluorescence polarization binding assay; inhibition, % at 35 µM; 0.94% of 290,000 active; AID 2012;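 note: calls also rest on retests at 20 µM and on dose response follow-up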
eIF4E-4G inh: blocks eIF4E binding to eIF4G; P63073+Q04637; TR-FRET eIF4E-eIF4GI(517-606) binding, 2 h; inhibition, % at 21.7 µM; 0.37% of 220,000 active;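 active = inhibition above about 30%, limit read from the data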
PABP polyA inh: PABP-poly(A) binding inhibition; P11940; PABP-poly(A) RNA binding, fluorescence polarization; calls only at 35 µM; 1% of 290,000 active; AID 2014;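 note: calls also rest on retests at 20 µM and on dose response follow-up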
EBV gp42 inh: blocks Epstein-Barr virus glycoprotein 42 binding. Q1HVG2. AID 1085. 0.42% of 220,000 active. Fluorescence polarization binding assay, mP read-out. inhibition, % (tested at 21.74 µM); in the data active = inhibition above about 50%
Target sequence (Q1HVG2 whole entry, looked up): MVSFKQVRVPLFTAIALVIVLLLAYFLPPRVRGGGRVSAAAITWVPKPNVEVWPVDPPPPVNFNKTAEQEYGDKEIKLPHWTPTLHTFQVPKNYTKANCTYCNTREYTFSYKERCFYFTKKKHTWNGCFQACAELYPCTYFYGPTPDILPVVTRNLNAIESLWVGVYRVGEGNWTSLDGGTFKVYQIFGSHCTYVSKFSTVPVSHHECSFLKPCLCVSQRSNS
Numbers stand for hits; [ ] = another dose, or the depositor's remark. Sampled rows, rich in hits. Any-hit rate of the full collection: about 1.7%. Unless noted, the rule behind the calls is not given here.

Results for O=C(N=Nc1c(O)[nH]c2ccccc12)c1ccco1 ?
PABP1 MLLE inh: inactive; eIF4H inh: inactive; eIF4E-4G inh: inactive; PABP polyA inh: inactive; EBV gp42 inh: inactive

How did CC(OC(=O)CCCC(=O)Nc1ccccc1)C(=O)c1ccccc1 (configuration not stated) do in these assays?
PABP1 MLLE inh: inactive; eIF4H inh: inactive; PABP polyA inh: inactive

What do the screens show for `COc1cccc(CNC(=O)CNS(=O)(=O)c2ccc(Br)s2)c1`?
PABP1 MLLE inh: inactive; eIF4H inh: inactive; PABP polyA inh: inactive

What do the screens show for `Cc1ccc[n+](-c2nc([O-])sc2C=O)c1`?
PABP1 MLLE inh: inactive; eIF4H inh: inactive; eIF4E-4G inh: inactive; PABP polyA inh: inactive; EBV gp42 inh: 142

Results for Cc1cccc(-n2c(N)cc(=O)nc2SCC(=O)Nc2cc(C)on2)c1 ?
PABP1 MLLE inh: 40.3; eIF4H inh: inactive; eIF4E-4G inh: inactive; PABP polyA inh: inactive; EBV gp42 inh: inactive

What do the screens show for `O=C1NC(c2ccccc2Br)=N/C1=C\c1ccco1`?
PABP1 MLLE inh: inactive; eIF4H inh: 57.1; eIF4E-4G inh: inactive; PABP polyA inh: active; EBV gp42 inh: inactive

Results for Cc1c(NC(=O)CSCc2ccc(Br)cc2)c(=O)n(-c2ccccc2)n1C ?
PABP1 MLLE inh: inactive; eIF4H inh: active; eIF4E-4G inh: inactive; PABP polyA inh: active; EBV gp42 inh: inactive

How did CCN(CC)c1ccc(/C=C/C(=O)c2ccc(Br)cc2)cc1 do in these assays?
PABP1 MLLE inh: inactive; eIF4H inh: inconclusive; eIF4E-4G inh: inactive; PABP polyA inh: inactive; EBV gp42 inh: active

How did Cc1sc(NC(=O)C2=COCCO2)nc1-c1ccc(Cl)cc1 do in these assays?
PABP1 MLLE inh: inactive

What do the screens show for `CC(C)c1nnc(NC(=O)Cc2ccc(Br)cc2)s1`?
PABP1 MLLE inh: inactive; eIF4H inh: inactive; eIF4E-4G inh: inactive; PABP polyA inh: inactive; EBV gp42 inh: inactive

What do the screens show for `C/C(=N\NC(=S)NCCc1ccccc1)c1ccc(O)cc1O`?
PABP1 MLLE inh: 40.1; eIF4H inh: inactive; PABP polyA inh: inactive

Results for O=C1/C(=C/c2ccccn2)SC(=S)N1Cc1ccccc1 ?
PABP1 MLLE inh: inactive; eIF4H inh: inactive; eIF4E-4G inh: inactive; PABP polyA inh: inactive; EBV gp42 inh: inactive

How did COCCSc1ccccc1C(=O)Nc1cc(C)on1 do in these assays?
PABP1 MLLE inh: inactive; eIF4H inh: inactive; eIF4E-4G inh: 51.6; PABP polyA inh: inactive; EBV gp42 inh: inactive

Results for Cc1[nH]c2ccccc2c1C1=NNC(=Nc2ccc(F)cc2)SC1 ?
PABP1 MLLE inh: inactive; eIF4H inh: active; eIF4E-4G inh: inactive; PABP polyA inh: active; EBV gp42 inh: inactive

How did CNC(=S)Nc1sc2c(c1C(=O)OC)CCC2 do in these assays?
PABP1 MLLE inh: inactive; eIF4H inh: inconclusive; eIF4E-4G inh: inactive; PABP polyA inh: active; EBV gp42 inh: inactive

How did COc1cc(NC(=S)Nc2ccc(N(C)C(C)=O)cc2)cc(OC)c1 do in these assays?
PABP1 MLLE inh: 35.9; eIF4H inh: inactive; eIF4E-4G inh: inactive; PABP polyA inh: inactive; EBV gp42 inh: inactive

Results for CC(=O)Nc1cccc(/C(C)=N/N2C(C)CCCC2C)c1 (configuration not stated) ?
PABP1 MLLE inh: inactive; eIF4H inh: inactive; PABP polyA inh: inactive

How did COCCNC(=O)C1CCCN(C(=O)COc2ccc(Cl)cc2Cl)CC1 (configuration not stated) do in these assays?
PABP1 MLLE inh: inactive

Results for Cn1c(-c2ccc([N+](=O)[O-])cc2)nc2ccccc21 ?
PABP1 MLLE inh: inactive; eIF4H inh: inactive; eIF4E-4G inh: inactive; PABP polyA inh: inactive; EBV gp42 inh: inactive

What do the screens show for `Cc1[nH]c2ccccc2c1SCC(=O)O`?
PABP1 MLLE inh: inactive; eIF4H inh: inactive; eIF4E-4G inh: inactive; PABP polyA inh: inactive; EBV gp42 inh: inactive

How did COc1ccc(NC(=O)c2cc3c(=O)n(C)c4ccccc4c3s2)cc1OC do in these assays?
PABP1 MLLE inh: inactive; eIF4H inh: inactive; eIF4E-4G inh: inactive; PABP polyA inh: inactive; EBV gp42 inh: inactive

How did CC1C2C(C)N(C)C(=O)N(C)C2N(C)C(=O)N1C (configuration not stated) do in these assays?
PABP1 MLLE inh: 53; eIF4H inh: inactive; eIF4E-4G inh: inactive; PABP polyA inh: inactive; EBV gp42 inh: 65

What do the screens show for `Cc1ccc(Nc2ncc3c(=O)[nH][nH]c(=O)c3n2)cc1`?
PABP1 MLLE inh: inactive

What do the screens show for `COc1cccc(/C(O)=C/c2nc3ccc(C(=O)NCCc4ccc(Cl)cc4)cc3[nH]c2=O)c1`?
PABP1 MLLE inh: inactive; eIF4H inh: inactive; eIF4E-4G inh: inactive; PABP polyA inh: inactive; EBV gp42 inh: 107

What do the screens show for `COc1ccc(OC)c(/C=C/C(=O)N2C(=O)c3cccc(N)c3C2=O)c1`?
PABP1 MLLE inh: 40; eIF4H inh: inactive; eIF4E-4G inh: inactive; PABP polyA inh: inactive; EBV gp42 inh: inactive

How did COc1ccc(C2(c3ccc(OC)cc3)NC(=O)NC2=O)cc1 do in these assays?
PABP1 MLLE inh: inactive; eIF4H inh: inactive; PABP polyA inh: inactive

What do the screens show for `COCCN1CCc2[nH]c(=S)[nH]c(=O)c2C1`?
PABP1 MLLE inh: inactive; eIF4H inh: inactive; eIF4E-4G inh: inactive; PABP polyA inh: inactive; EBV gp42 inh: inactive

How did Oc1c(Br)cc(/C=N/n2c(-c3ccccc3)n[nH]c2=S)c(Br)c1O do in these assays?
eIF4H inh: 85; PABP polyA inh: active

How did CS(=O)(=O)N(CC(=O)N1CCCC1)c1cccc(C(F)(F)F)c1 do in these assays?
PABP1 MLLE inh: inactive

What do the screens show for `Oc1c(C(c2ccc(Cl)cc2)N2CCCC2)cc(Cl)c2cccnc12` (configuration not stated)?
PABP1 MLLE inh: inactive; eIF4H inh: inactive; eIF4E-4G inh: inactive; PABP polyA inh: inactive; EBV gp42 inh: inactive

How did COc1ccc(-c2nnc(SCC(=O)c3cc(C)n(Cc4cccs4)c3C)o2)cc1 do in these assays?
PABP1 MLLE inh: inactive; eIF4H inh: inactive; eIF4E-4G inh: inactive; PABP polyA inh: inactive; EBV gp42 inh: inactive

How did CCN(CCO)c1ncnc2c1sc1nc(C(C)C)c3c(c12)CC(C)(C)OC3 do in these assays?
PABP1 MLLE inh: inactive; eIF4H inh: inactive; eIF4E-4G inh: inactive; PABP polyA inh: inactive; EBV gp42 inh: inactive

Results for CN(C(=O)COC(=O)c1cn(-c2ccccc2)nc1-c1ccccc1)C1CCS(=O)(=O)C1 (configuration not stated) ?
PABP1 MLLE inh: inactive; eIF4H inh: active; eIF4E-4G inh: inactive; PABP polyA inh: inconclusive; EBV gp42 inh: inactive

Results for COc1cc(NC(=S)Nc2ccc(OC(F)F)cc2)cc(OC)c1 ?
PABP1 MLLE inh: 41.0; eIF4H inh: inactive; eIF4E-4G inh: inactive; PABP polyA inh: inactive; EBV gp42 inh: inactive

Results for CC(=O)N1CCc2[nH]c3ccccc3c2C1 ?
PABP1 MLLE inh: inactive; eIF4H inh: inactive; eIF4E-4G inh: inactive; PABP polyA inh: inactive; EBV gp42 inh: inactive

Results for CCOc1ccc(NC(=O)N(CCN(C)C)C(C)c2cccnc2)cc1 (configuration not stated) ?
PABP1 MLLE inh: inactive; eIF4H inh: inactive; eIF4E-4G inh: 88; PABP polyA inh: inactive; EBV gp42 inh: inactive

How did CC(C)NS(=O)(=O)c1ccc(NC(=S)NC(=O)c2ccc(-c3ccccc3)cc2)cc1 do in these assays?
PABP1 MLLE inh: 41; eIF4H inh: inactive; eIF4E-4G inh: inactive; PABP polyA inh: inactive; EBV gp42 inh: inactive

What do the screens show for `Cc1sc2ncnc(N/N=C/c3cccc(O)c3)c2c1C`?
PABP1 MLLE inh: inactive; eIF4H inh: inactive; eIF4E-4G inh: inactive; PABP polyA inh: inactive; EBV gp42 inh: inactive

How did C=CCN1C(=O)/C(=C\c2ccc(OC(=O)c3ccco3)c(OC)c2)SC1=S do in these assays?
PABP1 MLLE inh: inactive; eIF4H inh: inactive; eIF4E-4G inh: inactive; PABP polyA inh: inactive; EBV gp42 inh: inactive
